A short description of test [1]: A CellTox Green Cytotoxicity Assay to monitor cytotoxicity in HepG2 cells - 0 hour (AID 1224882). Also: nearly all actives have a fitted effect of over 35% in size. The method, boiled down:
(§1)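 Real-time cytotoxicity: fluorescence of a cell-impermeant cyanine dye binding DNA of dead HepG2 cells, measured repeatedly (0–40 h) during compound exposure at 37 C. Cells seeded 600/well with reagent, dosed after 5 h.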

The nature of test [2]: A CellTox Green Cytotoxicity Assay to monitor cytotoxicity in HepG2 cells - 32 hour (AID 1224883). Also: nearly all actives have a fitted effect of over 50% in size. The method in brief: as §1
Test [3] is described as follows: A CellTox Green Cytotoxicity Assay to monitor cytotoxicity in HEK293 cells - 8 hour (AID 1224884). Also: nearly all actives have a fitted effect of over 35% in size. The method, boiled down:
(§2)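 Fluorescence from a DNA-binding dye excluded by viable cells was measured repeatedly in the same HEK293 wells (600 cells/well) during continuous compound exposure at 37 C. Each assay gives one read point: 0, 8, 16, 24, 32 or 40 h.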

Test [4] in a line: qHTS RealTime-Glo MT Cell Viability Assay in HepG2 cells - 16 hour (AID 1224885). Also: nearly all actives have a fitted effect of over 50% in size. The method in brief: (§3)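 HepG2 cells (600/well) were dispensed with RealTime-Glo reagents, incubated 5 h at 37 °C, then treated with compounds in DMSO for up to 40 h. Nonlytic NanoLuc luminescence reflecting viable cells was read at each stated time point.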
In general terms: qHTS replaces the single test concentration by a dilution series.

Test [5] in a line: qHTS RealTime-Glo MT Cell Viability Assay in HEK293 cells - 24 hour (AID 1224886). Also: top concentration of the series differs between compounds; nearly all actives have a fitted effect of over 50% in size. The method, boiled down: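 HEK293 cells seeded with NanoLuc/prosubstrate reagent, rested 5 h at 37 C, then dosed and kept at 37 C up to 40 h. Nonlytic real-time luminescence from viable cells read at 0, 8, 16, 24, 32 and 40 h.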
Test [6] in a line: qHTS RealTime-Glo MT Cell Viability Assay in HEK293 cells - 8 hour (AID 1224887). Also: top concentration of the series differs between compounds; nearly all actives have a fitted effect of over 50% in size. The method in brief: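 Luminescence, which tracks viable cell number through reduction of the prosubstrate to a NanoLuc substrate, was read over continuous 37 C culture. Cells (600/well) were premixed with reagent and rested 5 h before 23 nL of compound in DMSO was pinned.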
Test [7] is described as follows: qHTS RealTime-Glo MT Cell Viability Assay in HepG2 cells - 0 hour (AID 1224889). Also: nearly all actives have a fitted effect of over 50% in size. Also: potency is read from the fitted curve at half-maximal effect. The method in brief:
as §3

Test [8] is described as follows: A CellTox Green Cytotoxicity Assay to monitor cytotoxicity in HepG2 cells - 8 hour (AID 1224890). Also: nearly all actives have a fitted effect of over 45% in size. The method in brief:
as §1

Test [9] is described as follows: A CellTox Green Cytotoxicity Assay to monitor cytotoxicity in HEK293 cells - 16 hour (AID 1224888). Also: nearly all actives have a fitted effect of over 35% in size. Also: potency is read from the fitted curve at half-maximal effect. The method, boiled down: as §2
Test [10] is described as follows: qHTS assay to identify small molecule antagonists of the estrogen receptor alpha (ER-alpha) signaling pathway using the BG1 cell line in the presence of 0.1 nM 17-beta-estradiol - cell viability counter screen (AID 1259241). Also: nearly all actives have a fitted effect of over 40% in size. The method, boiled down:
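Measures cytotoxicity alongside the ER-alpha antagonist readout: VM7Luc4E2 cells, charcoal-stripped serum, 0.1 nM 17beta-estradiol final, 22 hr compound incubation at 37C, CellTiter-Fluor fluorescence.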

The structures appear in SMILES notation. Inconclusive results are not listed. Activity calls are given as the source filed them. Calls follow the shape of the dose curve; as a rule, active = well fitted curve in the direction sought with a large enough effect in the repeat runs; inconclusive = weak or mixed curves; inactive = no such curve, though single readings can be large; an effect the other way counts as inactive or inconclusive.

Consider `O=C1OC(=O)C2C1C1(Cl)C(Cl)=C(Cl)C2(Cl)C1(Cl)Cl` (stereo not drawn), for which the molecule was called inactive in [1]. The Potency entry in test [2], in [3], in test [4], in test [5], in test [6] and in [7] was “inactive” each time. Moreover, in test [8], the Potency entry is “inactive”.

Turning to `CC(C)(C)C(=O)C(Oc1ccc(Cl)cc1)n1cncn1` (stereo not drawn), in test [1], the result was inactive. In addition, the Potency entry in test [2], in [3], in test [4], in [6], in test [9] and in test [7] was “inactive” in each case. Also, the Potency result in [8] was “inactive”.

On to `C[C@@H]1CN(C2CCC(C#N)(c3ccc(F)cc3)CC2)CC[C@]1(C(=O)O)c1ccccc1` (stereo partly drawn), for which the call in test [1] and in [10] was inactive. Besides, the Potency result in test [2], in test [3], in test [4], in [5], in [6] and in [7] was “inactive” in each case. Moreover, in test [8], the Potency result was “inactive”.

Regarding `C[C@]1(O)CC[C@H]2[C@@H]3CCC4=CC(=O)CC[C@]4(C)[C@@]3(F)[C@@H](O)C[C@@]21C`, the molecule was called inactive in test [1] and in test [10]. Also, the Potency entry in [2], in [3], in [4], in test [5], in [6] and in [8] was “inactive” each time. For the same molecule, the Potency in test [7] was 12.4 µM (active).

`Nc1cc(Cl)ccc1O`: the molecule was called inactive in [1] and in test [10]. In addition, the Potency entry in [2], in test [3], in [4], in [5], in [9] and in test [7] was “inactive” throughout. In test [8], the Potency result was “inactive”.

Consider `CC1=C(C(=O)Nc2ccccc2)S(=O)(=O)CCO1`, for which the molecule was called inactive in [1] and in test [10]. The Potency entry in [2], in test [3], in [4], in test [6], in test [9] and in [7] was “inactive” in each case. In addition, in test [8], the Potency result is “inactive”.

With `O=NN1CCN(N=O)CC1`, the molecule was called inactive in [1] and in test [10]. In addition, the Potency result in test [2], in test [3], in [4], in test [6], in test [9] and in [7] was “inactive” throughout. For the same molecule, in [8], the Potency result was “inactive”.

Take `COc1cccc(C(=O)NN(C(=O)c2cc(C)cc(C)c2)C(C)(C)C)c1C`: the call in [1] was inactive. Besides, the Potency result in test [2], in test [3], in test [4], in test [6], in [9] and in test [7] was “inactive” in each case. Also, in test [8], the Potency entry is “inactive”.

Consider `COC(=O)C(C)Oc1ccc(Oc2ccc(Cl)cc2Cl)cc1` (stereo not drawn), for which the molecule was called inactive in test [1] and in test [10]. Also, the Potency result in test [2], in [3], in test [4], in test [6], in test [9] and in test [7] was “inactive” in each case. The Potency result in test [8] was “inactive”.

Take `CC(C1CC1)C(O)(Cn1cncn1)c1ccc(Cl)cc1` (stereo not drawn): the outcome in [1] and in [10] was inactive. In addition, the Potency entry in test [2], in test [3], in test [4], in test [6], in test [9] and in test [7] was “inactive” in each case. Also, the Potency result in test [8] is “inactive”.

For the molecule `O=[N+]([O-])c1cc(Cl)c(Cl)c(Cl)c1`, the molecule was classed as inactive in test [1] and in [10]. In addition, the Potency result in [2], in [3], in test [4], in test [6], in [7] and in test [8] was “inactive” in each case. Also, in [9], the Potency was 21.7 µM (active).

For the molecule `C#C[C@]1(O)C=C[C@H]2[C@@H]3CCC4=CC(=O)CC[C@@H]4[C@H]3CC[C@@]21CC`, the molecule was called inactive in test [1] and in test [10]. In addition, the Potency entry in test [2], in test [3], in test [4], in [6], in test [9] and in [7] was “inactive” in each case. The Potency result in [8] is “inactive”.

Turning to `Cc1cc(C)c(C(=O)P(=O)(C(=O)c2c(C)cc(C)cc2C)c2ccccc2)c(C)c1`, in test [1], the molecule was classed as inactive. The Potency entry in test [2], in test [3], in test [4], in [6], in test [9] and in test [7] was “inactive” each time. The Potency result in test [8] is “inactive”.

Consider `CC(C(=O)c1ccccc1)N(C)C` (stereo not drawn), for which the molecule was classed as inactive in test [1] and in [10]. Besides, the Potency entry in test [2], in test [3], in test [4], in test [6], in test [9] and in [7] was “inactive” in each case. Also, in test [8], the Potency entry was “inactive”.

Take `OC(c1ccccc1)(c1ccccc1)C1CCNCC1`: the outcome in test [1] and in test [10] was inactive. For the same molecule, the Potency result in test [2], in test [3], in test [4], in [6], in test [9] and in test [7] was “inactive” throughout. In addition, in test [8], the Potency entry is “inactive”.

With `CN1CCN(C(=O)O[C@H]2c3nccnc3C(=O)N2c2ccc(Cl)cn2)CC1`, the result in test [1] was inactive. Moreover, the Potency result in test [2], in [3], in test [4], in test [6], in test [7] and in test [8] was “inactive” each time.

Turning to `C[N+](=O)[O-]`, the outcome in test [1] and in test [10] was inactive. For the same molecule, the Potency entry in test [2], in test [3], in test [4], in test [6], in test [9] and in test [7] was “inactive” each time. Further, the Potency result in test [8] was “inactive”.

On to `CN1C[C@@H](NS(=O)(=O)N(C)C)C[C@@H]2c3cccc4c3c(cn4C)C[C@H]21`, for which the outcome in test [1] and in [10] was inactive. For the same molecule, the Potency result in [2], in test [3], in [4], in [6], in test [9] and in test [7] was “inactive” each time. Also, the Potency entry in [8] is “inactive”.

As to `Nc1ccccc1Cl`, the molecule was called inactive in test [1] and in test [10]. Further, the Potency result in [2], in [3], in test [4], in test [6], in [9] and in [7] was “inactive” throughout. The Potency entry in test [8] was “inactive”.

For `CCC(Cl)[N+](=O)[O-]` (stereo not drawn), the molecule was classed as inactive in test [1] and in [10]. Further, the Potency entry in test [2], in test [3], in test [4], in test [6], in test [7] and in test [8] was “inactive” each time.

Regarding `COc1cc(C[C@@H](C)N)c(OC)cc1C`, the molecule was called inactive in [1] and in test [10]. Further, the Potency result in test [2], in test [3], in [4], in [6], in test [9] and in [7] was “inactive” each time. Besides, the Potency entry in test [8] was “inactive”.

As to `CN(C)CCc1ccc(O)cc1`, the outcome in test [1] and in [10] was inactive. Also, the Potency result in [2], in [3], in test [4], in test [6], in test [9] and in test [7] was “inactive” throughout. Besides, the Potency entry in test [8] was “inactive”.

In the case of `O=C(O)c1cccc(Cl)c1`, the result in test [1] and in test [10] was inactive. Moreover, the Potency result in [2], in test [3], in [4], in test [6], in test [9] and in test [7] was “inactive” each time. Besides, the Potency result in test [8] was “inactive”.

In the case of `Nc1n[nH]c(N)n1`, the outcome in test [1] and in test [10] was inactive. Further, the Potency result in test [2], in test [3], in test [4], in [6], in test [9] and in test [7] was “inactive” in each case. Further, in [8], the Potency result is “inactive”.

As to `COc1cc2c(cc1OC)[C@@]13CCN4CC5=CCO[C@H]6CC(=O)N2[C@H]1[C@H]6[C@H]5C[C@H]43`, the outcome in [1] and in test [10] was inactive. Besides, the Potency result in test [2], in [3], in test [4], in [6], in test [9] and in [7] was “inactive” throughout. The Potency result in [8] is “inactive”.
